# Laboratory results: PubChem BioAssay AID2284061 (EPA ToxCast)
# Results filed as inconclusive are left out. The source made the active and inactive calls. How the source made its calls: active means hit-call score of the fitted dose curve at least 0.9, where 1 is the maximum; inconclusive means response in the unintended direction; inactive means score below 0.9.
# Target: human Akt3 (PKBgamma) AGC Kinase, AKT3 (gene 10000) (UniProt Q9Y243)
# Assay: ERF_FR_ENZ_hAKT3: Eurofins (ERF) Enzymatic Radiometric [Km ATP] KinaseProfiler LeadHunter Assay for human Akt3 (PKBgamma) AGC Kinase
# Method: ERF_FR_ENZ_hAKT3 is a biochemical, single-readout assay that uses extracted gene-proteins in a cell-free assay. Measurements were taken 0.5 hour after chemical dosing in a 96-well plate. See Akt3 (PKBgamma) Human AGC Kinase Enzymatic LANCE Assay [Km ATP], Cerep.ERF_FR_ENZ_hAKT3 is an assay component calculated from the ERF_FR_ENZ_hAKT3 assay. It is designed to measure enzyme activity using a type of enzyme reporter as detected by fluorescence intensity with LANCE technology.Data from the assay component ERF_FR_ENZ_hAKT3 was analyzed at the assay endpoint, ERF_FR_ENZ_hAKT3, in the positive analysis fitting direction relative to DMSO as the negative control and baseline of activity. Using a type of enzyme reporter, loss-of-signal activity can be used to understand changes in enzymatic activity as they relate to gene AKT3. To generalize the intended target to other relatable targets, this assay endpoint is annotated to the kinase intended target family, where the subfamily is serine/threonine kinase.
# PKBb (h) is incubated with 8 mM MOPS pH 7.0, 0.2 mM EDTA, 30 uM […], 10 mM MgAcetate and [g- 33P]-ATP (specific activity and concentration as required). The reaction is initiated by the addition of the Mg/ATP mix. After incubation for 40 minutes at room temperature, the reaction is stopped by the addition of phosphoric acid to a concentration of 0.5%. […]
# human Akt3 (PKBgamma) AGC Kinase, AKT3 (gene 10000), sequence (Q9Y243 whole entry, looked up): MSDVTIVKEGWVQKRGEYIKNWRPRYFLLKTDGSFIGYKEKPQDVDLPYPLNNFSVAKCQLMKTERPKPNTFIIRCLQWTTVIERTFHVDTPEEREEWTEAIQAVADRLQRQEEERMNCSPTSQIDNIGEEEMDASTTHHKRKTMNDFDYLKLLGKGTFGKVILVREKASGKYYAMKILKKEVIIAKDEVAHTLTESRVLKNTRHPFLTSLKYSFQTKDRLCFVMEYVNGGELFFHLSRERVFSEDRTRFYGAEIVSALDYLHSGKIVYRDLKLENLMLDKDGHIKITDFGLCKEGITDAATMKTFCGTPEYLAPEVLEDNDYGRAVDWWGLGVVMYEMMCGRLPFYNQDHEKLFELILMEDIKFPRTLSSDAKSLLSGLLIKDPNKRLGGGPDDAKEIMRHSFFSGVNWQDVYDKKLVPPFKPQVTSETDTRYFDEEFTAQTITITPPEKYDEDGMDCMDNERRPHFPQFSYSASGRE
row,Compound,outcome
1,O=C(/C=C/c1ccc(O)cc1)CC(=O)/C=C/c1ccc(O)cc1,inactive
2,COc1cc(CCC(=O)CC(=O)CCc2ccc(O)c(OC)c2)ccc1O,inactive
